Drawing on PubChem BioAssay (NCI), this text covers growth for 28 molecules.

The panel holds about 83,000 compounds, 20% with a hit somewhere; the sample as a whole holds those more often.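 Activity criterion: percent growth below 10, measured after cells in 96-well plates were exposed to a single compound concentration for 48 hours.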 Unmarked numbers belong to inactive results. Calls of active or inactive are those of the source.

For this experiment, the system named is MDA-MB-468 breast. Nature of the experiment: NCI-60 one-dose screen, 48 h (100 = growth as untreated, 0 = no growth, -100 = all killed). Particulars: 10 µM unless noted.
As for `COc1cc(-c2nc(SCCC(C)C)nc(N3CCOCC3)c2C#N)cc(OC)c1OC`, the growth was 98.2%.
To `COc1ccc2c(c1)cn1c3ccc(O)cc3nc(N)c21` belongs 14.2%; to `O=C(N/N=C/c1ccc([N+](=O)[O-])o1)c1ccc(O)cc1`, 12.8%.
As to `NS(=O)(=O)c1ccc(-n2ncc(NC(=O)Nc3ccc(S(=O)(=O)Nc4nccs4)cc3)c2-c2ccccc2)cc1`, the growth is 102%.
In the case of `O=C1N/C(=C\c2ccccc2)c2ncccc21`, the growth was 96.2%.
In the case of `Cc1c(C(=O)Nc2ccccc2F)sc2c(=O)[nH]cnc12`, the growth was 106%.
For `COc1cccc(Cn2c(-c3nonc3N)nc3ccccc32)c1`, the growth is -12.2% (active).
Take `CCCCOc1ccc(C(C)(C)c2ccc(OCCCC)cc2)cc1`: the growth is 132%.
For `O=S(=O)(Nc1ccc(F)cc1F)c1ccc(-c2cnc(C3CC3)o2)cc1`, the growth was 2.58% (active).
Regarding `COCCCNC(=O)c1nnn2c1nc(N)c1cc(Cl)ccc12`, the growth is 88.6%.
As to `Nc1nc(N)c(-c2ccc(Cl)cc2)c(/C=C/c2ccc([N+](=O)[O-])cc2)n1`, the growth is 64.7%.
Take `Nc1c2c(nc3ccc(Cl)cc13)CC(c1ccccc1)CC2=O` (stereo not drawn): the growth was -5.35% (active).
Take `CCN1C(=O)N(CC)C2C1NN=c1s/c(=C\c3cccs3)c(=O)n12` (stereo not drawn): the growth is 15.3%.
Turning to `O=C(NCCNC(=O)Oc1cccc2ccccc12)Oc1cccc2ccccc12`, the growth is 103%.
With `COc1cccc(C(=O)Nc2cccc(NC(=O)c3ccccn3)c2)c1`, the growth was 105%.
With `CCOC(=O)c1ccc(NC2=C(Cl)C(=O)c3nc(C)ccc3C2=O)cc1`, the growth was -24.6% (active).
Turning to `O=C(CN1CCN(c2ccc(Cl)cc2)CC1)N1CCN(c2nnc(-c3ccccc3)c(-c3ccccc3)n2)CC1`, the growth is 35.1%.
As to `CC[N+](CC)(CCCC(C)[N+]1(Cc2ccccc2)C(C)=CC=C1C)Cc1ccccc1` (stereo not drawn), the growth was -12.8% (active).
With `O=C1NC(=O)c2cc([N+](=O)[O-])ccc21`, the growth was 96.1%.
In the case of `CC(C)(C)C(=O)Nc1nc2c(s1)CCc1ccn(S(=O)(=O)c3ccccc3)c1-2`, the growth was 88.7%.
To `COCCn1c(-c2csc(-c3cn(C)c4ccc(OC)cc34)n2)cc2cccnc21` belongs 37.9%; to `COc1ccc2nc(-c3ccccc3)cc(C(C)=O)c2c1`, 68%.
Turning to `Cc1nc2cc(-c3nn(C(C)C)c4ncnc(N)c34)ccc2o1`, the growth was -37.7% (active).
Regarding `BrC1CC(Br)c2c1c1c(c3c2C(Br)CC3Br)C(Br)CC1Br` (stereo not drawn), the growth is 79%.
Regarding `NC1=NN(c2ccccc2)C(=O)/C1=C/c1ccc(Cl)cc1`, the growth was 114%.
With `COc1ccc(/C=N\Nc2nc(SCC(C)C)nc(-c3ccc(OC)cc3)c2C#N)cc1`, the growth was 71.8%.
To `O=C(/C=C/c1ccc(Cl)cc1)c1ccccc1` belongs 89.7%; to `S=c1[nH]ccn1-c1ccccc1Cl`, 103%.
